Source: PubChem BioAssay AID488890 (Southern Research Specialized Biocontainment Screening …, 2010)
The campaign covered roughly 320,000 compounds. About 1,300 (0.41%) were called active. Roughly 3% stayed inconclusive and do not appear here. No rule for the calls is given here. These entries were drawn from the full list. Results with a measured potency or affinity are listed apart.

test: growth inhibition of non-replicating M. tuberculosis (AID 488890); details: Mycobacterium tuberculosis non-replicating, at 25 µM, stronger effect = higher value;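 also: plate controls were DMSO cells for no effect and high antibiotic wells for full effect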

SMILES | inhibition [%]
COc1ccc(/C=N/NC(=O)c2cccs2)c2ccccc12 | 76.3
CCOC(=O)CCCNC(=O)COC(=O)c1cc(C)cc(C)c1 | -5.81
CCOC(=O)CCCNC(=O)COC(=O)c1ccc(O)cc1 | -2.65
COc1ccc(S(=O)(=O)NCC2CCCN(Cc3ccc(C)o3)C2)cc1 (stereo unspecified) | 8.61
COc1ccc(C(=O)N2CCN(CCNC(=O)C(=O)Nc3ccc(F)cc3)CC2)cc1OC | -5.42
CC(C)NCC(=O)C12CC3CC(CC(C3)C1)C2 | -12.5
COc1ccc(C(=O)COC(=O)CCc2nc3ccccc3[nH]c2=O)cc1Br | 5.73
COC1CCCN(C(=O)c2ccc3oc(Cc4ccc(Cl)cc4)nc3c2)C1 (stereo unspecified) | 23.6
CCN(CC)c1ccc(CNCc2cccs2)cc1 | 6.27
O=C(COc1ccccc1)NNC(=O)c1cc2ccccc2oc1=O | 10.5
COc1cccc2cc(C(=O)NC(C)c3ccccc3)c(=O)oc12 (stereo unspecified) | 26.4
Cc1cc(C)cc(OCC(=O)NNC(=O)c2cc3ccccc3o2)c1 | -4.01
Cc1ccc(C(C)NC(=O)c2ccco2)cc1C (stereo unspecified) | 71.1
CC(NC(=O)c1cc(Br)ccc1Cl)c1ccccc1 (stereo unspecified) | 0.91
COc1ccc2oc(=O)c(C(=O)NC(C)c3ccccc3)cc2c1 (stereo unspecified) | 16.5
CC(=O)OCCNC(=O)c1cc2ccccc2oc1=O | -10.9
CC(NC(=O)c1cc(Br)ccc1Br)c1ccccc1 (stereo unspecified) | -17.5
Cc1ccccc1CS(=O)(=O)CCC(=O)NCCCN1CCOCC1 | -2.86
CCN(CC)CCNC(=O)c1ccc(NC(=O)c2cc(-c3ccco3)nc3ccccc23)cc1 | 4.2
O=C(CCc1ccccc1)Nc1cc(NC(=O)CCc2ccccc2)cc(C(=O)O)c1 | -12.7
COc1ccc(C(=O)Nc2ccccc2NC(=O)c2ccc(OC)cc2)cc1 | -3.72
COc1ccc(-c2nc(-c3cccs3)no2)cc1 | 24.2
COc1ccc(/C=N/c2nc3ccccc3n2CCN2CCCCC2)cc1OC | 4.24
Cc1ccc(S(=O)(=O)N2CCOC2CNC(=O)C(=O)NCCN(C)C)cc1 (stereo unspecified) | -4.76

SMILES | inhibition [%]
CCN(C(=O)COC(=O)c1ccc(Cl)cc1N)C1CCCCC1 | 30.8
O=c1c2cc([N+](=O)[O-])cc([N+](=O)[O-])c2[nH]n1-c1ccccc1 | 5.65
COc1ccc(CNC(=O)C/C(C)=N/NC(=O)COc2cccc(C)c2)cc1 | -10.6
CC(=NNC(=O)COc1cccc(C)c1)c1cccnc1 | 2.36
O=S(=O)(Nc1c(O)ccc2ccccc12)c1ccc(F)cc1 | -1.3
O=S(=O)(Nc1ccc2c3c(cccc13)CC2)c1ccc(F)cc1 | 21.3
O=C(COc1ccc(Br)cc1)Nc1ccccc1N1CCCC1 | 26.6
CCn1c(NC(=S)Nc2ccccc2)nc2ccccc21 | 57.9
CN(C)CCCn1c(NC(=O)C2CCCCC2)nc2ccccc21 | 24.1
CCn1c(NC(=O)Nc2ccccc2OC)nc2ccccc21 | 43
CCn1c(NC2CCCCC2)nc2ccccc21 | 8.52
O=C(Nc1nc2ccccc2n1Cc1ccccc1)c1ccc(COc2ccccc2[N+](=O)[O-])o1 | -4.43
CCn1c(-c2nonc2NC(=O)c2ccccc2)nc2ccccc21 | 3.27
CCn1c(CNC(=O)c2ccccc2)nc2ccccc21 | 2.98
CCn1c(NC(=O)c2ccc(COc3ccc(C)cc3[N+](=O)[O-])o2)nc2ccccc21 | 14
COc1ccc(C(C)(C)NC(=O)C2CCC(=O)N(C3CCCC3)C2)cc1OC (stereo unspecified) | 1.54
O=C(O)c1cc(-c2ccc(Cl)cc2)n(-c2ccc(Cl)cc2)n1 | 28.3
O=C(COC(=O)c1ccc(OC(F)F)cc1)Nc1cccc(S(=O)(=O)NC2=NCCC2)c1 | -15.4
CN(C)S(=O)(=O)N1CCC(Oc2ccc(C(=O)N3C[C@H]4CC[C@H]3C4)cc2)CC1 | -6.7
O=C(CCS(=O)(=O)Cc1ccccc1)NCC1CCCO1 (stereo unspecified) | -2.41
CNC(=O)n1cc(C)c(-c2cccs2)n1 | 3.54
O=C(NCc1cccnc1)C1CCC(CNS(=O)(=O)c2cccc3nsnc23)CC1 (stereo unspecified) | -1.6
CCOc1cc(S(=O)(=O)NC2CCCCC2)ccc1F | 22.4
C=CCn1c(SCC(=O)Nc2ccc(C(=O)O)cc2)nc2scc(-c3ccccc3)c2c1=O | 6.43

SMILES | inhibition [%]
O=C(Nc1nc2ccccc2n1CCN1CCOCC1)c1ccccc1 | 78.5
CCn1c(C)nc2cc(C(=O)N/N=C/c3ccc(OC)cc3)ccc21 | -1.99
Cn1c(CCNC(=O)c2ccccc2)nc2ccccc21 | -11.6
CCn1c(/C=N/Nc2ccc(C(=O)O)cc2)nc2ccccc21 | 5.68
CCCn1c(CNC(=O)c2ccccc2)nc2ccccc21 | 1.31
Cn1c(NC(=O)c2cccnc2)nc2ccccc21 | 74.7
Cc1ccc(-n2nc3c(=O)n(CCCC(=O)NCc4ccc(Cl)cc4)nc(C)c3c2C)cc1 | 52.4
Cc1ccc(C(C(=O)NC2CCCC2)N(C(=O)c2csnn2)c2ccccc2)o1 (stereo unspecified) | 9.58
O=[N+]([O-])c1cccc(/C=N\N2CCN(Cc3ccccc3Cl)CC2)c1 | -2.97
O=C(COc1ccc(Br)cc1)N1CCC(c2ccccc2)C1 (stereo unspecified) | 68
COC(=O)C1(C)CN(S(=O)(=O)c2ccc(C)cc2)c2cc(OC)ccc2C1=O (stereo unspecified) | 35.5
CC1=NCCN1S(=O)(=O)c1ccc(Br)c(C)c1 | 1.05
O=[N+]([O-])c1ccc(Oc2cccc(C(F)(F)F)c2)nc1 | 65.4
O=S(=O)(c1cccc(C(F)(F)F)c1)c1ccc(O)cn1 | 0.61
Cc1cc(Sc2ccc([N+](=O)[O-])cn2)ccc1Br | 12.1
CCOc1ccc(CCNC(=O)COC(=O)Cn2cnc3ccccc3c2=O)cc1OCC | 18.2
COc1ccccc1CNC(=O)COC(=O)COc1ccccc1Cc1ccccc1 | 25.1
O=C(Nc1cccc(-n2cnnn2)c1)c1ccoc1COc1ccc(Cl)cc1 | 5.71
CSc1ccccc1C(=O)C1CCCN(S(=O)(=O)c2c(C)noc2C)C1 (stereo unspecified) | -0.64
Cc1ccc(Nc2c(-c3ccco3)nc3ccccn23)cc1 | 43.3
c1ccc(Nc2c(-c3ccco3)nc3ccccn23)cc1 | 43.1
CCOc1ccc(S(=O)(=O)N(CC(=O)NCc2cccnc2)c2ccc(F)cc2)cc1 | 1.08
CCN(C[C@H]1N[C@@](CC)(C(=O)OC)[C@H]2C(=O)N(C)C(=O)[C@@H]12)C(=O)Nc1ccc(C)cc1 | 3.1
O=C(O)C1CC(=O)N(c2ccc3c(c2)OCCO3)C1 (stereo unspecified) | -10.2

SMILES | inhibition [%]
O=C1c2ccccc2NC(c2ccc3c(c2)OCCO3)N1c1ccc2c(c1)OCCO2 (stereo unspecified) | 29.3
CN1CCN(c2ccc(CNC(=O)c3ccc4c(c3)OCCO4)cc2)CC1 | -0.49
Cc1cc(Cl)ccc1NC(=O)COC(=O)c1nc2nccc(C)n2n1 | -0.03
COc1cc2c(cc1OC)CN(C(=O)CCC(=O)c1ccc(F)cc1)CC2 | 19.6
O=C(CCN1CCOCC1)c1ccccc1 | 75.5
CC(CN1CCOCC1)OC(=O)c1ccccc1 (stereo unspecified) | -8.24
O=C(NCCCN1CCOCC1)c1ccc(Br)cc1 | 17.1
CC(CN1CCCC1)OC(=O)c1ccc(Br)cc1 (stereo unspecified) | -10.6
COc1cc2c(cc1OC)CN(CCOc1ccc(Br)cc1)CC2 | 17.6
O=C(CN1CCOCC1)c1ccc(Br)cc1 | 61.8
O=C(NCCN1CCOCC1)c1ccc(Cl)cc1 | -1.14
O=C(CCc1ccccc1)Nc1ccccc1F | 18.9
COc1ccccc1N(C(=O)CNC(=O)c1ccco1)C(C(=O)NC1CCCC1)c1ccncc1 (stereo unspecified) | 2.47
CSc1cccc(NC(=O)CCNS(=O)(=O)c2ccc3[nH]c(=O)oc3c2)c1 | -8.71
O=C(NCCCN1CCOCC1)c1cc2c([nH]c3ccccc32)c(-c2cccc(Br)c2)n1 | 77.1
CN=C1S/C(=C/c2cn(CC(=O)OC)c3ccccc23)C(=O)N1C | 47.1
O=C(O)C1CC(=O)N(CCOc2ccccc2)C1 (stereo unspecified) | -0.16
CC1CCC(NC(=O)CCNC(=O)c2ccc(Br)cc2)CC1 (stereo unspecified) | 67.6
Cn1cnnc1Sc1ccc(C(=O)NCCC23CC4CC(CC(C4)C2)C3)cc1[N+](=O)[O-] | 33.9
COc1ccc(C(C)C)cc1S(=O)(=O)NCC1CCCO1 (stereo unspecified) | 16
CC1CCCN(CCOc2ccc(Br)cc2)C1 (stereo unspecified) | 16.9
CC1CCCN(CCC(=O)Nc2ccc(Br)cc2)C1 (stereo unspecified) | 10.6
COc1ccc(OC)c2c1CC(C)(C)NC2=O | -28.9
COc1ccc(/C=C2\SC(=S)N(CCCC(=O)Nc3ccc(O)cc3)C2=O)cc1 | 53.3

SMILES | inhibition [%]
COc1ccc(/C=C2/SC(=S)N(CCCC(=O)Nc3ccc(O)cc3)C2=O)cc1 | 71.1
Cc1ccc(S(=O)(=O)CCC(=O)Oc2ccc3c(C)cc(=O)oc3c2)cc1 | 6.87
CC(C)CNC(=O)N1c2ccccc2Sc2ccccc21 | 30.4
N=c1c(S(=O)(=O)c2ccc(Cl)cc2)cc2c(=O)n3ccccc3nc2n1CCc1ccccc1 | 16.6
Cc1ccc(C)c(OCCCN2CCCC2)c1 | -3.13
Fc1ccccc1/C=N/Nc1nc2ccccc2o1 | 14.1
Oc1ccc(/C=N/Nc2ncc(Br)cn2)c(O)c1 | 57.8
Brc1ccc(/C=N/Nc2nc3ccccc3o2)cc1 | 0.82
Oc1ccc(Br)cc1/C=N/Nc1ncc(-c2ccccc2)cn1 | 1.56
Clc1cc(Cl)cc(NC2=NCCS2)c1 | 5.95
COc1ccc(S(=O)(=O)n2oc(=O)cc2-c2ccccc2)cc1OC | -6.84
Cc1occc1C(=O)NC1CCCc2ccccc21 (stereo unspecified) | 3.75
Cc1ccc(NC(=O)COc2ncnc3sccc23)cc1S(=O)(=O)N(C)C | 7.74
Cc1c(C#N)c2ccccc2n1C | -15.1
O=C(O)C1CC(=O)N(c2ccc(OCc3ccccc3Cl)cc2)C1 (stereo unspecified) | 31.4
COc1ccc(N2CC(C(=O)OCC(=O)c3ccc(C)cc3)CC2=O)cc1 (stereo unspecified) | 23.6
COc1cccc(COC(=O)C2CC(=O)N(Cc3ccc(C)cc3)C2)c1OC (stereo unspecified) | 76.5
COC(=O)C1CC(=O)N(c2ccc(C)cc2)C1 (stereo unspecified) | 24.5
NC(=O)C1CC(=O)N(c2ccc(OCc3ccccc3Cl)cc2)C1 (stereo unspecified) | 58.3
O=C(OCc1ccccc1Cl)C1CC(=O)N(Cc2ccco2)C1 (stereo unspecified) | 12.3
